Source: PubChem
Shown are actives, neighbours in structure and some others; about 18% of the full set was active somewhere.
CtBP-E1A blk: qHTS Assay for Inhibitors of the CtBP/E1A Interaction; CtBP / adenovirus E1A interaction (AlphaScreen); AlphaScreen GST-E1A/His-CtBP binding, 1536-well; active compounds read low; activity change, % (test concentration not listed); 340,000 tested, 0.49% active; AID 651724, 2012; in the data active means activity change below about -65%; inconclusive means mostly about -30% to -63%
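Protein mix (5X: 125 nM each GST-E1A, His-CtBP) was incubated with pinned compound 2 h at 37 deg C in dark, in 50 mM Tris pH 8.0 buffer with 300 mM NaCl. Glutathione donor and nickel acceptor beads followed; AlphaScreen signal read after 1 h.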
TDP1 cell CPT: qHTS for Inhibitors of human tyrosyl-DNA phosphodiesterase 1 (TDP1): qHTS in cells in presence of CPT; chicken DT40 Tdp1-/-;hTDP1 cells + 20 nM CPT, ATP luminescence, 48 h; Potency, µM (titrated, usually from 46.2 µM), without a hit: at the highest dose activity change, negative = growth inhibition, usual class: inhibitors; 420,000 tested, 12% active; AID 686979, 2013; further: potency means the concentration at half of the fitted maximal effect; nearly all actives have a fitted effect of over 55% in size
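Cell growth measured by CellTiter-Glo luminescence after a minimum 48 h, 37 C compound exposure with 20 nM CPT in Tdp1-knockout DT40 cells stably expressing hTDP1, seeded 400/well; qHTS titration format.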
DT40 TDP1 no CPT: qHTS for Inhibitors of human tyrosyl-DNA phosphodiesterase 1 (TDP1): qHTS in cells in absence of CPT; DT40 Tdp1-/- hTDP1 cells, no CPT, ATP luminescence, 48 h; Potency, µM (doses to about 46.2 µM), without a hit: at the top dose activity change, negative = growth inhibition, actives largely listed as inhibitors; 420,000 tested, 15% active; AID 686978, 2013; further: potency means the concentration at half of the fitted maximal effect; nearly all actives have a fitted effect of over 55% in size
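No-CPT arm: Tdp1-/-;hTDP1 DT40 cells (400/well) plus compounds, incubated ≥48 hr at 37 °C. Readout CellTiter-Glo luminescence.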
Six1-Eya2 blk: qHTS Assay for Inhibitors of the Six1/Eya2 Interaction. Homeobox protein SIX1 (Homo sapiens) + Protein phosphatase EYA2 (Homo sapiens), …. AlphaScreen GST-Six1/His-Eya2 binding, biochemical; active compounds read low. activity change, % (test concentration not listed). 360,000 tested, 0.56% active. AID 651725, 2012; in the data active means activity change below about -65%; inconclusive means mostly about -30% to -63%
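Six1/Eya2 binding was read as AlphaScreen signal after compounds were pinned into GST-Six1 plus His-tagged Eya2 (5X stock 250/500 nM) in pH 8.0 Tris/NaCl/TCEP buffer, beads added, then incubated 1 h, 37 C, dark.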
TDP1 inh: qHTS Assay for Inhibitors of Tyrosyl-DNA Phosphodiesterase (TDP1); Tyrosyl-DNA phosphodiesterase 1 (Homo sapiens), Q9NUW8; recombinant TDP1, AlphaScreen DNA substrate cleavage; Potency, µM (highest dose often 130 µM), without a hit: top-dose activity change, negative = inhibition, usual class: inhibitors; 350,000 tested, 0.28% active; AID 485290, 2010; further: potency means the concentration at half of the fitted maximal effect; nearly all actives have a fitted effect of over 40% in size
Target sequence (Q9NUW8 whole entry, looked up): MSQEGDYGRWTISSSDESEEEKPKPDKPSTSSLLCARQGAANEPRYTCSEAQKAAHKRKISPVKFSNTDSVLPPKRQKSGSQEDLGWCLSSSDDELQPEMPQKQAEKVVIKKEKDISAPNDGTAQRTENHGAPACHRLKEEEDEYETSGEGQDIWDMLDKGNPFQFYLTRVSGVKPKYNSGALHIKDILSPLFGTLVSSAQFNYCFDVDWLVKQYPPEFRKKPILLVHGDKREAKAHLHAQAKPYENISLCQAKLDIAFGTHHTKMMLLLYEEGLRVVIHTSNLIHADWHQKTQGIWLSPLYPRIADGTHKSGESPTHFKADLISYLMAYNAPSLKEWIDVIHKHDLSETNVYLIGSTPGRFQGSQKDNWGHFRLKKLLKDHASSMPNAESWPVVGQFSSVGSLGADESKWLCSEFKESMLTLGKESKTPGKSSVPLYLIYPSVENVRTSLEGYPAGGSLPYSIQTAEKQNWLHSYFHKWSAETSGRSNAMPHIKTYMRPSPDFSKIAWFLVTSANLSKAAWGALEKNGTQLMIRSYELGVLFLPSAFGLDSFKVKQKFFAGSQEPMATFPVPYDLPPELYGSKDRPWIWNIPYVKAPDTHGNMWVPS
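Tdp1 1 nM final; 15 min RT w/ cpd; substrate 15 nM, 5 min; beads 10 ug/ml, 10 min; AlphaScreen read. Neg ctrl: no enzyme.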
IL1B secr inh: qHTS for Inhibitors of Inflammasome Signaling: IL-1-beta AlphaLISA Primary Screen | THP-1 LPS/ATP IL-1B secretion, AlphaLISA, 16 h; active compounds read low | activity change, % at 57.5 µM | 360,000 tested, 4.7% active | AID 743279, 2014; in the data active means activity change below about -50%; inconclusive means mostly about -30% to -49%
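THP-1 cells pretreated 1 hr with compounds (up to 57.5 uM final), then stimulated with LPS (250 ng/mL final) plus ATP (1.25 mM final); secreted IL-1B measured by AlphaLISA after 16 hr, decreased signal indicating inhibition.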
* marks the source's active call; other numbers are inactive results; ? = inconclusive; . = no result given; [ ] = another dose, or the depositor's remark. Unless noted, the call rests on the fitted dose curve; in most records, active means well fitted curve in the direction sought with a large enough effect; inconclusive means small, poorly fitted or top-dose-only effect, or another doubt; inactive means no such curve, though single readings can be large; an effect the other way counts as inactive or inconclusive. On the % scale 0 is the no-effect control and ±100 the full control effect.

SMILES	CtBP-E1A blk	TDP1 cell CPT	DT40 TDP1 no CPT	Six1-Eya2 blk	TDP1 inh	IL1B secr inh
Cn1c(CNC(=O)c2ccc(F)cc2)nc2ccccc21	2	?	-28%	8	3%	27
CCOC(=O)N1CCC(NC(=O)C2CCN(C(=O)c3cc4sccc4n3CC)CC2)CC1	4	?	16µM*	0	.	6
CCOC(=O)c1c(N)sc2c1CCC1C(=O)N(C3CCCCC3)C(=O)C21 (stereo unspecified)	12	?	26µM*	-1	3%	-19
CCCC1=NN(C(=O)CCc2ccccc2O)C(O)(C(F)(F)F)C1 (stereo unspecified)	2	-16%	-7%	3	5%	14
Cc1ccc(C(=O)N2CCN(c3ccc([N+](=O)[O-])cc3-n3cccc3)CC2)cc1	-5	?	18µM*	-27	8%	?
Cc1cccc(C)c1C(OCCN(C)C)C1CCCCC1 (stereo unspecified)	-6	18µM*	?	-7	-3%	-8
OC(COc1ccccc1F)CN1CCC(Cc2ccccc2)CC1 (stereo unspecified)	-12	?	?	1	6%	-26
COC(=O)c1ccc(C2NC(c3ccc4c(c3)OCO4)=CC(c3ccccc3O)N2)cc1 (stereo unspecified)	.	7.1µM*	6.3µM*	.	.	.
COc1cc(CN(C)CC(=O)c2[nH]c(C)c(C(C)=O)c2C)ccc1OC(F)F	9	8.2µM*	3.7µM*	1	6%	-28
COc1ccc([C@H]2CC(=O)C=C(c3cc(F)ccc3F)C2)cc1OC	2	?	-52%	-1	2%	-25
CCOc1ccc(NC(=O)Cn2c(=O)n(Cc3ccc4c(c3)OCO4)c(=O)c3ccc(C(=O)NC4CCCCC4)cc32)cc1	.	2.6µM*	4.6µM*	.	0%	.
CCOc1ccc2[nH]c3c(NCCc4ccc(OC)c(OC)c4)ncnc3c2c1	-16	4.1µM*	2.9µM*	-23	9%	-96*
Cc1ccc2c(c1)C(=O)C(=O)N2Cc1ccc(OC(C)C)cc1	.	0.0073µM*	0.058µM*	.	5%	.
CCOC(=O)c1c(C)[nH]c2cc(Br)c(O)cc12	?	?	-9%	?	3%	-9
C[C@H]1CN([C@@H](C)CO)C(=O)c2cccc(NC(=O)C3CC3)c2O[C@H]1CN(C)S(=O)(=O)c1cccs1	4	-15%	-20%	0	1%	-18
Cc1cc(NC(=O)CCC(=O)N(Cc2ccccc2)C(C(=O)NC2CCCC2)c2ccco2)no1 (stereo unspecified)	4	-17%	?	8	.	-11
Cc1ccc(-c2cc(C(=O)N3CC4(C)CC3CC(C)(C)C4)no2)cc1 (stereo unspecified)	9	18µM*	10µM*	16	.	17
COc1ccc(C(=S)N2CCN(c3cccc(Cl)c3)CC2)c(OC)c1	-12	2.6µM*	4.1µM*	-28	3%	50
Cc1nn(-c2ccccc2)c(N)c1N=Nc1ccccc1	-21	?	21µM*	-25	8%	-68*
O=C(Nc1ccc(Cl)cc1)c1cccc(N2C(=O)C3C4CCC(C4)C3C2=O)c1 (stereo unspecified)	5	?	15µM*	6	-11%	-15
O=C(CCC(=O)N1CCSc2ccccc21)NCc1ccc(Cl)cc1	0	-24%	-20%	-2	.	-18
O=C(Nc1ccc(Cl)c(S(=O)(=O)N2CCOCC2)c1)c1ccccn1	0	3%	-18%	-2	2%	18
COc1ccc(OC)c(CNC(=O)c2cc3c(=O)oc4ccc(C)cc4c3s2)c1	.	?	?	.	-2%	.
Cc1nn(-c2ccccc2)c(N)c1N=Nc1cccc(S(=O)(=O)N2CCOCC2)c1	-1	?	16µM*	-9	.	-56*
CCOC(=O)CNC(=O)c1cc2c(=O)[nH]c3ccc(C)cc3c2s1	.	35%	10%	0	.	-12
SMILES	CtBP-E1A blk	TDP1 cell CPT	DT40 TDP1 no CPT	Six1-Eya2 blk	TDP1 inh	IL1B secr inh
COc1cc(C(C)=O)ccc1OCC(=O)OC(C)C(=O)c1ccc(F)cc1 (stereo unspecified)	.	27%	2%	0	1%	1
Cc1cc(C)cc(C(O)c2ncc(-c3ccccc3F)[nH]2)c1 (stereo unspecified)	1	?	?	10	.	-19
O=C(CN1C(=O)CCc2cc(S(=O)(=O)N3CCCCC3)ccc21)NCc1ccc(Cl)cc1	.	21µM*	15µM*	.	-1%	.
CCCCCNC(=O)C(c1ccc(C#N)cc1)n1c(=O)c(-c2ccco2)nc2ccccc21 (stereo unspecified)	0	?	?	-7	.	-3
O=C(C1CCN(S(=O)(=O)c2ccccc2[N+](=O)[O-])CC1)N1CCOCC1	.	-12%	-10%	0	-2%	13
COc1ccc(-c2noc(CNC(=O)c3ccccc3Br)n2)cc1	.	-16%	-21%	.	6%	.
O=C(CNc1cccc2ccccc12)N/N=C/c1cccc(Oc2ccccc2)c1	.	?	26µM*	-20	7%	-7
Cc1cccc(C(=O)NNC(=O)c2c(O)c3ccccc3n(C)c2=O)c1	3	?	29µM*	-1	6%	-2
CCCNc1c(NS(=O)(=O)c2ccc(C(C)(C)C)cc2)c(=O)oc2ccccc12	.	?	?	10	1%	9
Cc1ccccc1-c1nc(CN2CCC(C(=O)NCCCN3CCCC3)CC2)c(C)o1	-6	?	?	1	10%	-26
CC(NC(=O)Cc1ccccc1)C(c1ccccc1)N1CCOCC1 (stereo unspecified)	0	-15%	-16%	25	7%	-64*
COc1ccc(C(C)C)cc1S(=O)(=O)n1cnc(C)c1	0	16µM*	23µM*	0	9%	6
CC1(C(=O)NS(=O)(=O)c2ccc(C#N)cc2)CCN1C(=O)Cc1cc(F)ccc1F (stereo unspecified)	3	-4%	10%	12	.	12
